BoNT F protease: BoNT F light chain protease inhibition; Multiplex microsphere protease cleavage assay, flow cytometry; 360,000 compounds, 0.22% hits; AID 588497; inhibition, % at 10 µM; in the data active means inhibition above about 35%, passing the limit was not always enough; inconclusive means no clear call, values can overlap the other calls
Anthrax LF inh2: inhibitors of Bacillus anthracis lethal factor protease; P15917; multiplex microsphere protease cleavage assay, LF; inhibition, % at 10 µM; 360,000 compounds, 0.12% hits
SSB-PriA inh: blocks PriA binding to SSB C-terminal tail; 430,000 compounds, 0.6% hits; AlphaScreen SSBct-PriA binding, biotinylated peptide; inhibition, % at 33 µM; in the data active means inhibition mostly above about 37%, no sharp cut-off; inactive means mostly below about 20%
BoNT-A LC inh2: blocks Botulinum neurotoxin A light chain protease. AID 588499. inhibition, % at 10 µM. multiplex microsphere protease substrate cleavage, flow cytometry. 360,000 compounds, 0.17% hits
Autofluor counter: counter-screen for toxin protease inhibitors: compound fluorescence; compound autofluorescence counterscreen, microsphere flow cytometry; active compounds read high; fluorescence intensity (concentration not given with the values); 360,000 compounds, 3.1% hits; AID 624483; in the data active means fluorescence intensity above about 16000; inconclusive means no clear call, values can overlap the other calls
A number is an active result; 0 = inactive; ? = inconclusive; - = no result given; + = active, no number; ! = a repeat was not active. Only some compounds are listed: those with a hit (about 3.1% of all), similar ones and a draw of the others. Unless noted, no stated cut-off is given here; in the data, active means inhibition above about 30%; inconclusive means no clear call, values can overlap the other calls; inactive means below that.

SMILES	BoNT F protease	Anthrax LF inh2	SSB-PriA inh	BoNT-A LC inh2	Autofluor counter
O=C(CSc1ncccc1-c1nc2ccccc2[nH]1)NCc1ccco1	0	0	0	0	0
CN(C)CCNc1nc2ccc(Br)cc2s1	-	-	0	-	-
O=C(CSc1cccc2cccnc12)N/N=C/c1cccc(O)c1	0	0	+	0	0
CN(Cc1ccccc1)C(=O)NC1CCCCC1	0	0	0	?	22110
COc1cccc(/C=C/C(=O)OCC(=O)c2c[nH]c3ccccc23)c1	0	0	0	0	0
N#CCCN/N=C(\Cc1nc2ccccc2[nH]1)c1ccccc1	0	0	-	0	22721
Cn1c(SCc2ccccc2)nnc1-c1ccncc1	0	0	0	?	24601
CCOC(=O)c1[nH]c(C)c(C(=O)Nc2ccc(C)c(Cl)c2)c1C	0	0	0	0	21453
CC1CCN(CCCNC(=O)c2cc3sccc3n2C)CC1	0	0	0	0	20532
Cc1ccc(-c2noc(CN(C(=O)C(c3ccccc3)c3ccccc3)C(C)C)n2)cc1	0	0	0	0	23813
Cc1csc(NC(=O)CSc2nsc(SCC(=O)Nc3nc(C)cs3)c2C#N)n1	0	0	0	?	21632
O=C(CSc1nnc(-c2ccccn2)n1Cc1ccco1)Nc1ccccc1F	-	-	0	-	-
O=C(Nc1ccc2c(c1)OCCO2)c1ccccc1	0	0	0	0	0
COCCNC(=O)CN1CCC(NC(=O)Nc2ccccc2)CC1	0	0	0	?	?
Cc1cc(C)c(S(=O)(=O)NCCc2ccc3c(c2)CCCN3C)cc1C	-	-	40	-	-
Cc1ccccc1Cn1c(=O)n(CCCC(=O)NCc2ccco2)c(=O)c2sccc21	0	0	0	0	0
O=C(Nc1sc2c(c1C(=O)NCc1cccnc1)CCCC2)c1ccco1	0	0	0	0	22004
Cc1ccc(Cn2c(CO)cnc2SCC(=O)Nc2nc3ccccc3s2)cc1	-	-	0	-	-
O=S(=O)(NN=Cc1ccccc1F)c1ccccc1	-	-	0	-	-
O=C(N/N=C/c1cc(Cl)ccc1O)c1ccncc1	0	0	-	0	0
Cc1cccc(C=Nc2sc3c(c2C(=O)OC(C)(C)C)CCN(C)C3)c1O	-	-	44.7	-	-
CCOc1ccc(-c2cc(=O)n(Cc3cc(C)ccc3C)cn2)cc1	-	-	0	-	-
Fc1ccccc1-c1nnc2c3ccccc3nc(N3CCOCC3)n12	0	0	0	0	19272
CCc1ccc(NC(=O)c2ccccc2C(=O)O)cc1	-	-	0	-	-
COC(=O)C1=C(NC(=O)c2cccc(OC)c2)CCS1	0	0	0	0	22750
SMILES	BoNT F protease	Anthrax LF inh2	SSB-PriA inh	BoNT-A LC inh2	Autofluor counter
CCOC(=O)c1cnc(-n2cc(C)cn2)nc1Nc1ccccc1OCC	0	0	0	0	23982
NC(=O)c1nnn(Cc2cccc([N+](=O)[O-])c2)c1N	-	-	0	-	-
O=C(Nc1ccc2c(c1)C(=O)N1CCCC[C@H]1CCO2)c1ccc(-c2ccsc2)cc1	-	-	0	-	-
Cc1ccc(-c2nnn(CC(=O)N(Cc3cccs3)C(C(=O)NC3CCCCC3)c3ccco3)n2)o1 (stereo unspecified)	0	0	0	0	0
CCOc1cc(C(c2c(C)[nH][nH]c2=O)c2c(C)[nH][nH]c2=O)ccc1OC(=O)c1cccc([N+](=O)[O-])c1	0	0	0	0	19908
Cc1cc(C)c2sc(N(CCCN(C)C)C(=O)c3ccc(S(=O)(=O)N4CCCc5ccccc54)cc3)nc2c1	0	0	47.0!	0	?
CCOc1cccc2cc(C(=O)NCc3cccnc3)c(=O)oc12	0	0	0	?	22159
Cc1ccc(Cl)cc1N1CCN(C(=O)CSc2nnc3n2C(C)(C)Cc2ccccc2-3)CC1	0	0	0	0	0
COc1ccc(S(=O)(=O)C2CN(C(=O)c3cccc4ccc(C)nc34)C2)cc1	-	-	0	-	-
O=C(Nc1ccccc1F)N1CCCC1c1cccnc1 (stereo unspecified)	?	0	0	?	0
Cn1nc(-c2ccc(F)cc2)cc1C(=O)NCC(O)(c1ccccc1)C(F)(F)F (stereo unspecified)	-	-	0	-	-
COc1cccc(NC(=O)CSc2nnc(-c3cccs3)n2C)c1	0	0	0	0	0
Brc1ccc(-c2nn3c(-c4ccco4)nnc3s2)o1	0	0	0	?	22193
COc1ccc(NC(=O)CCC(=O)Nc2ccc3nc(N4CCOCC4)cc(C)c3c2)c(OC)c1	0	0	0	0	0
CCNC(=O)c1c(C)[nH]c(C(=O)OCC)c1C	0	0	0	0	24505
Cc1ccc(CC(=O)NCCc2ccc(S(N)(=O)=O)cc2)cc1	0	0	0	0	0
O=C(NN=Cc1c(O)n(Cc2ccc(F)cc2)c(=S)[nH]c1=O)c1ccncc1	-	-	0	-	-
CSc1nncn1/N=C/c1ccc2c(c1)OCO2	0	0	-	0	23493

Screens from PubChem BioAssay.
